Most compounds without a hit are left out; they make up all but 3.4% or so of the library.
SMARCA2 act = activators of SMARCA2 function; MG213 cells, MMTV-luciferase reporter, dexamethasone, overnight; activation, % at 9.1 µM; 370,000 compounds, 1% hits; in the data active = activation above about 7.8%;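 note: 0% = vehicle wells and 100% = reference activator wells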
AI-2 QS mod = modulators of Vibrio harveyi AI-2 quorum sensing system; 300,000 compounds, 0.4% hits; AID 2094; activity change, % at 7.5 µM; Vibrio harveyi JMH597 AI-2 luminescence/OD600 ratio, 9 h; hits give low values; strain lacks LuxN and CqsS sensors; 0 = neutral-control median; in the data active = activity change below about -75%, passing the limit was not always enough;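 note: luminescence divided by OD600 gain over 9 h not by final OD600 alone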
HSF1 inh = HSF1 inhibition | NIH3T3-HGL HSE-luciferase, MG132-induced, luminescence 8 h; hits give low values | activity change, negative = inhibition, % at 7.5 µM (by protocol) | 300,000 compounds, 0.77% hits;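 active = more than half of replicate wells show activity change below -50%, luminescence cut by over half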;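 note: luciferase reports HSF-1 transcriptional activity via heat shock element; 0% = median of DMSO wells and -100% = zero luminescence signal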
GAA850 FXN act = activators of GAA850 frataxin (FXN) promoter; HEK293 lucGAA850 FXN promoter luciferase reporter, 24 h; percent of 10 µM SAHA response; activation, % at 6 µM; 360,000 compounds, 0.56% hits; AID 540364;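 active = activation above the average of all compounds screened plus 3 SD, cutoff fixed separately per campaign, cut at about 7.5% in these data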;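 note: 0% = DMSO wells and 100% = 10 µM SAHA wells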
PG9 Ab binder = PG9 antibody binding by small molecule; inhibition, % at 6.7 µM; TR-FRET gp120-PG9 antibody binding; 360,000 compounds, 0.43% hits; AID 624416; in the data active = inhibition above about 8.5%
HSP90 refold inh = inhibitors of HSP90 luciferase refolding in rabbit reticulocyte lysate; luciferase refolding luminescence, 3 h; inhibition, % at 5.6 µM; 290,000 compounds, 0.91% hits;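 active = inhibition above the screen-wide mean plus 3 SD, computed separately per campaign, cut at about 16% in these data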;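 note: 0% = DMSO wells and 100% = 60 µM geldanamycin wells; inhibitors lower the luminescence because luciferase stays unfolded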
SMARCA2 act conf = SMARCA2 activation, confirmation screen; shares compounds with SMARCA2 act; MG213 cells, MMTV-luciferase with dexamethasone, luminescence, overnight; MG213 cells expressing E1A, Rb sequestered; DMSO wells 0%, reference activator 100%; activation, % at 9.1 µM; 3,500 compounds, 30% hits; AID 652260;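 active = activation above its plate's cutoff, the mean activation of tested wells plus 3 SD, cut at about 7.9% in these data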
GAL4-VP16 Luc = GAL4-VP16 reporter activation counter-screen; shares compounds with SMARCA2 act; HEK293 GAL4-VP16 pG5luc reporter, luciferase luminescence; scaled: DMSO wells 0%, SAHA wells 100%; activation, % at 9.1 µM; 3,500 compounds, 41% hits;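 active = activation above the solvent-only control well mean plus 3 SD, averaged across control plates, cut at about 5.2% in these data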
Starred values were filed as active, the others as inactive; u = inconclusive; x = no result shown; ! = a repeat was not active.

SMILES	SMARCA2 act	AI-2 QS mod	HSF1 inh	GAA850 FXN act	PG9 Ab binder	HSP90 refold inh	SMARCA2 act conf	GAL4-VP16 Luc
O=C(N[C@H](C(=O)N1CCC[C@H]1C(=O)NC1CCCC1)C1CCCCC1)c1ccco1	-1.3	x	x	x	-1.1	x	x	x
COc1ccc(OC)c(CN2C(=O)CSCC2(C)c2nnnn2C2CCCC2)c1 (configuration not stated)	-0.9	x	x	x	x	x	x	x
Nc1nnc(-c2ccc(Cl)cc2Cl)s1	12.4*	10.2	10.5	3.0	-1.8	-3.1	6.3	8.2*
COc1cc(/C=C(/C#N)c2nc3ccccc3[nH]2)ccc1OCC(=O)Nc1ccccc1C	-1.6	x	x	-13.4	-2.8	-2.4	x	x
COC(=O)c1ccc2ccccc2n1	x	12.9	4.7	1.8	x	x	x	x
CCOc1ccc(-c2nc(-c3cccnc3)no2)cc1	9.3*	9.1	-5.1	1.6	0.4	2.2	2.5	12.9*
Cc1ccccc1NC(=O)COC(=O)c1cc[n+]([O-])cc1	-2.4	19.5	-7.1	0.3	0.2	x	x	x
Cc1cnc(NC(=O)CN2CCN(c3ccccn3)CC2)s1	12.3*	5.2	2.0	-1.6	0.4	0.0	21.7*	0.7
CC(C)(C)c1ccc(/C=N/NC(=O)c2ccccn2)cc1	9.8*	-1.9	-17.4	0.1	-1.3	11.0	2.4	9.0*
O=c1/c(=C/c2ccc([N+](=O)[O-])cc2)sc2n1CCCN=2	8.7*	7.2	35.5	1.3	-2.3	-1.1	11.5*	12.6*
c1csc(-c2nc(-c3ccc(-c4ccon4)s3)no2)c1	8.9*	16.7	8.5	2.3	5.4	-0.2	5.9	9.7*
CCC(C)NS(=O)(=O)c1ccc(NC(=O)c2cccs2)cc1 (configuration not stated)	-1.4	17.4	-3.5	1.3	-0.2	-3.1	x	x
Cc1cccc(OCCCC(=O)Nc2nc3ccccc3[nH]2)c1	18.1*	12.0	16.7	0.4	0.5	2.8	13.6*	2.2
Cc1ccc(Cn2ccnc2C(=O)Nc2ccccc2)cc1	9.3*	11.8	58.4	2.9	-1.2	2.4	6.5	2.9
Cc1cccc(C)c1NC(=O)C(C)N1CCCCC1 (configuration not stated)	0.1	1.3	-14.8	0.8	0.1	0.3	x	x
CCN(CC)C(=O)c1cc2c(=O)c3cc(F)ccc3oc2nc1C	9.6*	8.3	11.4	7.3	-2.6	-5.4	4.3	3.9
COc1ccc(N=Cc2nc(-c3ccco3)oc2O)cc1	8.8*	2.7	26.1	-1.9	-15.7	3.2	9.9*	4.3
Cn1sc(NC(=O)c2ccc(Cl)cc2)nc1=O	8.4*	11.7	21.8	1.1	-0.8	-0.9	2.8	10.9*
CCCN1C(=O)c2n[nH]c(C)c2C1c1ccc(Br)cc1 (configuration not stated)	0.8	x	x	x	-1.2	x	x	x
O=c1c2ccccc2nc2c3ccccc3c(NCCN3CCOCC3)nn12	33.2*	10.1	18.9	x	-0.7	2.0	44.7*	0.1
COc1ccc(C(C(=O)N(C)C2CCCC2)N(Cc2ccc(F)cc2)C(=O)c2cc(C)[nH]n2)cc1OC (configuration not stated)	10.8*	x	x	x	x	x	3.9	0.5
COC(=O)CSc1nc(-c2cccs2)ccc1C#N	11.1*	32.1	28.1	5.1	-1.3	-2.1	12.8*	8.0*
O=C(O)c1ccc(/C=N/O)cc1	-1.1	9.0	-11.2	0.2	-0.6	-4.9	x	x
CC(=O)Oc1ccc(Cn2c(C)c(C(=O)NCc3ccccc3C(F)(F)F)sc2=O)cc1	-0.2	x	x	-0.5	-0.8	x	x	x
CCCC(CCC)C(=O)O	8.1*!	9.9	-2.7	-0.5	-1.4	x	-0.7	-0.1
CC1CCCN(S(=O)(=O)c2ccc3[nH]c(=O)cc(C(=O)NCCCN4CCCCCC4)c3c2)C1 (configuration not stated)	-3.9	x	x	0.1	0.5	x	x	x
COc1cc2c(cc1OC)-c1cc(NC3CC3)nc(=O)n1CC2	1.6	1.0	4.3	3.0	-0.3	0.2	x	x
Cc1ccc(NC(=O)CN2C(=O)c3ccccc3S2(=O)=O)cc1C	-2.4	u	-12.3	-0.9	-1.1	4.2	x	x
